Screening data deposited in PubChem BioAssay by The Scripps Research Institute Molecular Screening Center.
GPR151 activ – activates the human receptor GPR151. AID 1508602. PathHunter beta-arrestin GPR151 cells, luminescence. activation, % at 11.2 µM. Q8TDV0. 650,000 tested, 1% active; in the data active = activation above about 4.9%;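 also: 0% = median of compound wells and 100% = cells with positive control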
TEAD-YAP block – TEAD-YAP interaction inhibition; HEK-TIYL cells, TEAD-Gal4/YAP UAS-luciferase luminescence; 640,000 tested, 1.4% active; inhibition, % at 9.12 µM; AID 1259422; in the data active = inhibition above about 32%;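 also: 0% = median of test compound wells and 100% = reference inhibitor wells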
MITF inh – human MITF inhibition, primary screen. O75030. AlphaScreen MITF homodimerization, bead proximity signal. inhibition, % at 2.6 µM. 650,000 tested, 0.91% active; in the data active = inhibition above about 50%;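 also: 0% = vehicle wells with protein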
FBW7 activator – activators of human E3 ligase FBW7. Q969H0. AlphaScreen FBW7–phospho-cyclin E peptide binding, activator screen. normalized activity (activation), % at 26.1 µM. 650,000 tested, 0.13% active; in the data active = normalized activity above about 1.9%;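 also: purified mutant Fbw7 with reduced substrate affinity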
GPR151 confirm – confirmation of human GPR151 activators; shares compounds with GPR151 activ; activation, % at 11.2 µM; AID 1508609; GPR151 PathHunter beta-arrestin cells, luminescence, 90 min; % of EA-reagent control over plate median; 6,700 tested, under 10 active;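 active = mean percent activation across replicates above the confirmation screen cutoff of 4.91%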
GPR119 ag – activates human GPR119 in a GPR151 counter-screen | GPR119 PathHunter beta-arrestin cells, luminescence, 90 min; 0 = compound-well median, 100 = enzyme-acceptor control | shares compounds with GPR151 activ | 6,700 tested, 0.3% active | activation, % at 11.2 µM;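 active = mean percent activation in the counterscreen above 29.09%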;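 also: counterscreen on off-target GPR119 to flag nonselective hits from the GPR151 activator screen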
Target sequence (Q8TDV5 whole entry, looked up): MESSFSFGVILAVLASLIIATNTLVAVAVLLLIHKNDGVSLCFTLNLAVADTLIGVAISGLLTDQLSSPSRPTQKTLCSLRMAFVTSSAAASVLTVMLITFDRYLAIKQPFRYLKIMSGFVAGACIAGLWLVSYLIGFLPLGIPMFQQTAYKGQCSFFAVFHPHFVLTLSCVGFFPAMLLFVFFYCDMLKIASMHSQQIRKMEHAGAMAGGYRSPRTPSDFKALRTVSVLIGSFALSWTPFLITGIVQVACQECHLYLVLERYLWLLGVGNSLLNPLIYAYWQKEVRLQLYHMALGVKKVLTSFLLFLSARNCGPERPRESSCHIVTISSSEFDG
The depositor's hits bear a star; / = no result shown; ! = a repeat was not active. Hits are enriched below; roughly 3.5% of the tested compounds scored in any of these assays.

SMILES	GPR151 activ	TEAD-YAP block	MITF inh	FBW7 activator	GPR151 confirm	GPR119 ag
O=C(CSc1n[nH]c(-c2ccccc2)n1)Nc1ccccc1Cl	-2	-8	4	1	/	/
CC[C@H](C)NC(=O)CCCc1nnc2n(CCC(C)C)c(=O)c3sccc3n12	-1	1	2	0	/	/
CC(=O)N(C1=C(Cl)C(=O)c2ccccc2C1=O)c1ccc(Br)cc1	0	11	18	0	/	/
Cc1noc(C)c1COC(=O)CCc1ccc(S(=O)(=O)N2CCCCC2)cc1	5.0*	5	6	0	0	-6
CCOc1ccc(C(=O)NC(=S)Nc2ccccc2C(=O)OC)cc1	6.8*	-4	6	0	1	-9
Cc1ccc(C(=O)N[C@H]2C[C@H]3C(=O)N[C@H](C)C(=O)N3C2)cc1	5.9*	2	2	0	1	16
Cc1ccc(Cn2ccn(Cc3ccccc3)c(=O)c2=O)cc1	-3	15	7	0	/	/
C=CCN(CC(=O)O)S(=O)(=O)c1ccc(C)c(C)c1	6.6*	4	6	0	1	17
CN(CC1COCCO1)C(=O)c1cc(COc2c(F)cccc2F)on1 (stereo unspecified)	16*	-9	6	0	0	2
COCCn1c(SCc2cccc(Cl)c2)nc2c([nH]c3ccccc32)c1=O	11*	-1	1	0	-1	-2
CCOc1ccccc1CN1CCC(n2nccc2NC(=O)C(C)(C)C)CC1	6.8*	-13	13	0	0	9
Cc1nc(C)c(NC(=O)N2CCCCC2C)cc1NC(=O)N1CCCCC1C (stereo unspecified)	4.9*	-1	-1	0	0	0
CNC(=O)Cn1nc(C(=O)O)c2ccccc2c1=O	-1	6	-4	0	/	/
CN1CCc2c(c(-c3ccc(C#N)cc3)nn2C)C1	-1	8	-2	0	/	/
CCCN1C(=O)/C(=C2/C(=O)N(C)c3ccccc32)SC1=S	0	6	3	0	/	/
C[C@@H]1NC(=O)[C@@H]2C[C@H](NC(=O)c3ccc(F)cc3)CN2C1=O	-1	-22	5	1	/	/
Cc1ccc(S(=O)(=O)N(CC(=O)N2CCOCC2)CC(=O)N2CCOCC2)cc1	6.6*	-9	-14	0	2	-1
Cc1ccc(S(=O)(=O)Nc2ccc(-c3csc(C)n3)cc2)c(C)c1	0	1	1	0	/	/
O=S(=O)(Cc1ccccc1)N1CCC(Cc2ccccc2)CC1	1	3	-4	0	/	/
COc1ccc(NC(=O)CSc2ccc3nnc(-c4ccccc4)n3n2)c(OC)c1	0	7	7	0	/	/
Cc1ccc(C)c(N2CCN(Cc3cccnc3)CC2)c1	-1	9	30	0	/	/
COc1ccc(S(=O)(=O)NCC2CCCN(CCCC3CCCC3)C2)cc1 (stereo unspecified)	5.8*	4	-13	0	0	3
C=C(C)CNc1nncc(-c2ccccc2C)n1	6.2*	-5	-6	0	0	1
Cc1ccc(C(=O)Nc2ccc([N+](=O)[O-])cc2)c(Cl)c1	15*	-44	8	0	1	6
O=C(/C=C/c1ccccc1)NCCc1ccc(F)cc1	0	-22	3	0	/	/
SMILES	GPR151 activ	TEAD-YAP block	MITF inh	FBW7 activator	GPR151 confirm	GPR119 ag
O=C(c1ccco1)N1CCN=C1SCc1ccc(Cl)cc1	0	3	19	1	/	/
CCCCOc1ccc(OCC(=O)N/N=C/c2cccc(OC)c2)cc1	5.7*	1	-5	0	0	-4
Nc1cccc(-c2nc3cc(N)ccc3o2)c1	-4	-34	-1	0	/	/
COc1ccccc1S(=O)(=O)Cc1ccc(C(=O)N2CCOCC2)o1	46*	-17	-7	0	0	6
COc1ccccc1CNC(=O)c1oc2ccc(S(=O)(=O)N3CCOCC3)cc2c1C	0	-13	0	0	/	/
O=C(NCc1ccco1)/C(=C\c1ccc(Br)cc1)NC(=O)c1ccccc1	7.0*	1	0	0	1	-2
Nc1cccc(-c2cnc3ccc(NC4CCOCC4)nn23)c1	0	4	4	0	/	/
C=CCC(O)(CC=C)C(C)NC(=O)C1CC(Cc2cccc(Cl)c2)=NO1 (stereo unspecified)	11*	-2	4	0	1	9
CC(C)NC(=O)c1ccc(C(=O)C(F)(F)F)cc1	5.6*	3	-9	0	0	-1
CCOC(=O)N1CCN(C(=O)C2CCN(Cc3ccc(CC)cc3)CC2)CC1	-2	-3	42	0	/	/
COc1cc(CNC(=O)CCCC/C=C/C(C)C)ccc1O	7.6*!	-12	-7	0	0	-6
CCCN1C(=O)C(O)(CC(=O)c2ccccc2O)c2ccccc21 (stereo unspecified)	11*	6	0	0	0	0
O=C(CCCl)N(Cc1ccco1)c1nc(-c2ccc(F)cc2)cs1	1	-4	8	0	/	/
Fc1ccc(OCc2nn3c(-c4ccncc4)nnc3s2)cc1	6.1*	7	3	-1	0	-6
Cc1noc(C)c1CN1CCN(C(=O)c2cc(=O)c3ccccc3o2)CC1	1	-4	10	0	/	/
CCCNC(=O)c1ccc2nc(Nc3ccccc3)sc2c1	1	-26	10	0	/	/
CN1CCN(CC(O)Cn2cc(/C=C/C(=O)c3cccs3)c3ccccc32)CC1 (stereo unspecified)	-3	12	5	0	/	/
CC1(Cc2ccc(S(C)(=O)=O)cc2)C(=O)Nc2ccc(-c3cccnc3)cc21 (stereo unspecified)	0	19	45	1	/	/
CC(C)(C)P(=NC(=S)Nc1ccccc1)(N1CCOCC1)N1CCOCC1	-2	2	0	0	/	/
COc1cc(/C=C2/N=C(c3ccccc3)NC2=O)cc(OC)c1OC	5.4*	3	2	0	0	2
CCOc1ccc(C(=O)NC(=S)Nc2ccccc2C(=O)OC)cc1[N+](=O)[O-]	2	0	-6	0	/	/
